This passage reports outcome and AC50 results from PubChem BioAssay (EPA / NIEHS).

Active and inactive are the calls of the source. How the source made its calls: active means hit-call score of the fitted dose curve at least 0.9, where 1 is the maximum; inactive means score below 0.9.

Read-out in the assay: Monocyte Chemoattractant Protein-1 (MCP1), CCL2 (gene 6347)
Nature of the assay: BSK_SAg_MCP1: BioMAP Diversity Plus: SAg Assay for Monocyte Chemoattractant Protein-1 (MCP1) Biomarker Activity (AID 2283090). The following applies: primary human HUVEC with PBMC; actives raise or lower the signal. In short, it runs like this: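 MCP-1 levels in the endothelial–PBMC SAg co-culture were quantified by ELISA at 24 h post-dosing; both increases and decreases versus DMSO scored. Cytotoxicity monitored by SRB total protein in parallel cultures.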
Take `O=C(O)c1cn(C2CC2)c2cc(N3CCNCC3)c(F)cc2c1=O`: the outcome was inactive.
Usually AC50 stands for the concentration giving half of the maximal activity seen. Turning to `C=C(C)C(=O)O[C@H]1C[C@@H]2CC[C@@]1(C)C2(C)C`, the AC50 is 34.1 µM (active).
As for `CCCCCCCCCCCCCCCCCC(=O)OCC(CC)CCCC` (centres undefined), the outcome was inactive.
Still for that read-out and setting: under `CC(C)(COC(=O)c1ccccc1)COC(=O)c1ccccc1` stands “inactive”; under `O=C(O)C[C@H](O)C[C@H](O)/C=C/c1c(C2CC2)nc2ccccc2c1-c1ccc(F)cc1`, “inactive”.
Same read-out and setting: under `CCc1c(C)cc(N)c(CC)c1N` stands “inactive”.
In the case of `CC(=O)OCCC(C)CC(C)(C)C` (centres undefined), the result was inactive.
With `O=C(O)c1cn(-c2ccc(F)cc2)c2cc(N3CCNCC3)c(F)cc2c1=O`, the outcome was inactive.
For `CCn1c2ccccc2c2cc(N)ccc21`, the half-maximal activity concentration (AC50) is 1.85 µM (active).
As for `O=C1OC2(c3cc(Br)c(O)c(Br)c3Oc3c2cc(Br)c(O)c3Br)c2c(Cl)c(Cl)c(Cl)c(Cl)c21`, the AC50 is 5.24 µM (active).
On to `OC1OC[C@@H](O)[C@H](O)[C@H]1O` (some centres undefined), for which the outcome was inactive.
On to `BrC1CCC(Br)C(Br)CCC(Br)C(Br)CCC1Br` (centres undefined), for which the result was inactive.
For the compound `Nc1cc([N+](=O)[O-])ccc1Cl`, the outcome was inactive.
As for `CC(=O)O[C@]1(C(C)=O)CC[C@H]2[C@@H]3C[C@H](C)C4=CC(=O)CC[C@]4(C)[C@H]3CC[C@@]21C`, the outcome was inactive.
For `CCCCC(CC)COC(=O)/C=C\C(=O)OCC(CC)CCCC` (centres undefined), the result was inactive.
Same read-out and setting: under `CCCCCCCCCC=O` stands “inactive”; under `CC1COc2ccccc2N1C(=O)C(Cl)Cl` (centres undefined), “inactive”; under `O=P(c1ccccc1)(c1ccccc1)c1ccccc1`, “inactive”.
As for `OC[C@H]1O[C@H](O[C@]2(CCl)O[C@H](CCl)[C@@H](O)[C@@H]2O)[C@H](O)[C@@H](O)[C@H]1Cl`, the result was inactive.
